In the library only some 2.6% were active in any assay of this set; here they are far more common.
KKLEB cytotox: counter-screen for CF NF-kB inhibitors: cytotoxicity. activity change (cytotoxicity), % at 5 µM. KKLEB CF airway cells viability, ATPlite luminescence, overnight; hits give low values; cells stimulated with P. aeruginosa culture filtrate. 360,000 tested, 0.36% active;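 active = corrected activity change at or below -50% at 5 µM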
HIF-2a block: HIF-2a inhibition. 360,000 tested, 0.72% active. inhibition, % at 18.8 µM. 786-0 RCC cells HIF-2a reporter, luciferase luminescence, overnight. AID 624352;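 active = inhibition of the luminescence signal of 40% or more relative to plate controls, in a single-dose primary screen at 18.75 µM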
Peg3 prom inh: Peg3 promoter activity inhibition; HeLa PEG-Prom luciferase reporter, luminescence, overnight; 360,000 tested, 1.7% active; inhibition, % at 20 µM;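 active = inhibition of at least 50% at 20 µM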
CF NFkB inh: blocks PAF-induced NF-kB reporter in cystic fibrosis cells; KKLEB NF-kB-GFP reporter, GFP fluorescence overnight; inhibition, % at 5 µM; 360,000 tested, 0.86% active;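 active = at least 50% inhibition at 5 µM, scaled per plate between neutral and stimulator controls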;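 also: PAF is a Pseudomonas aeruginosa culture filtrate used as stimulus; plate controls were PAF-stimulated DMSO wells for no effect and unstimulated DMSO wells for full effect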
Shn3 3UTR inh: inhibitors of Schnurri-3 3'UTR reporter in osteoblasts. Clone20 osteoblast Shn3 3'UTR firefly luciferase, 24 h. inhibition, % at 12.5 µM. 360,000 tested, 0.52% active. AID 588674;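 active = mean inhibition of at least 75% with every replicate also reaching 75%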;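 also: 0% = median of neutral control wells and 100% = pilot-screen positive control compound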
Mdm2-MdmX confirm: Mdm2/MdmX (human) interaction inhibition, confirmed; inhibition, % at 8 µM; SaOS-2 split-luciferase Mdm2/MdmX complementation, luminescence; shares compounds with HIF-2a block; 740 tested, 99% active; AID 504601;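 active = mean inhibition of the luminescence signal across two replicates at or above 26 percent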
HIF-2a conf: confirmation of HIF-2a inhibitors; shares compounds with HIF-2a block; 786-0 RCC cells, HIF-2a luciferase reporter luminescence, overnight; inhibition, % at 18.8 µM; 1,800 tested, 56% active;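 active = mean inhibition across four replicates of at least 40 percent at the single tested concentration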
HIF-1a cs: HIF-1a inhibition counter-screen for HIF-2a hits; AID 651589; shares compounds with HIF-2a block; MiaPaCa-2 HIF-1a luciferase reporter, desferoxamine, overnight; inhibition, % at 18.8 µM; 1,800 tested, 72% active;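 active = mean inhibition of the reporter signal across four replicates at the single tested dose of 50% or more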
* hit, by the source's call; ? = inconclusive; . = not tested or not shown.

SMILES	KKLEB cytotox	HIF-2a block	Peg3 prom inh	CF NFkB inh	Shn3 3UTR inh	HIF-2a conf	HIF-1a cs	others
O=C(N/N=C/c1ccc[nH]1)c1ccc(COc2cccc3cccnc23)cc1	-54*	25	89*	42	90*	.	.	Mdm2-MdmX confirm=97*
CCOC(=O)c1cccc(NC(=O)Nc2ccc(OCC)cc2)c1	1	62*	-136	-14	3	61*	-17
Cc1ccc(Cl)cc1NC1=C/C(=N\S(=O)(=O)c2cccs2)c2ccccc2C1=O	-105*	90*	110*	92*	97*	.	.	Mdm2-MdmX confirm=102*
Cc1c(NC(=O)C(C)OC(=O)/C=C/c2ccco2)c(=O)n(-c2ccccc2)n1C (stereo unspecified)	16	12	12	9	-8	.	.
CC(C)(C)NCC(=Cc1ccccc1)C(=O)c1ccccc1	-13	80*	101*	4	97*	99*	107*
CN1CCN(c2nc(-c3ccccc3)c3cc(Cl)ccc3n2)CC1	-5	-8	23	-3	12	.	.
O=c1c2ccccc2sc2ccc(NCCCN3CCOCC3)cc12	11	-257	-275	-72	-106	.	.
CCOC(=O)c1c(NC(=O)/C=C/C(=O)O)sc(C)c1-c1ccc(C(C)(C)C)cc1	-86*	-21	29	66*	57	.	.	Mdm2-MdmX confirm=103*
COc1nn(-c2ccccc2)c(=O)c(Cl)c1Cl	-66*	93*	105*	91*	2	65*	106*
CCN(CC)C(=O)[C@H]1C[C@H](CC(=O)NCCCN(C)C)C(=O)N2CCc3c([nH]c4cc(-c5ccco5)ccc34)[C@]12C	-1	-32	22	6	-13	.	.
CCc1ccc(S(=O)(=O)ON2C(=O)c3ccccc3C2=O)cc1	10	46*	51*	3	46	51*	-4
O=C(c1ccc(Br)cc1)N(Cc1nc2ccccc2c(=O)[nH]1)C1CCCC1	4	12	15	21	34	.	.
Cc1cc(C)n(CCC(=O)N2c3ccccc3CC2C)n1 (stereo unspecified)	-5	13	10	7	-5	.	.
CC(=O)N(C)C1=C(N2CCOCC2)C(=O)c2ccccc2C1=O	-11	-26	83*	38	77	.	.	Mdm2-MdmX confirm=75*
CCOC(=O)COc1ccc(S(=O)(=O)N2CCN(c3ccccc3)CC2)cc1	-8	67*	6	9	8	19	0
COc1cc(CNCCO)cc(Br)c1OCc1ccccc1Cl	-2	-12	41	2	-11	.	.
Nc1ccc2c(c1)C(=O)c1ccccc1-2	1	-5	-24	5	3	.	.
O=C(Nc1ccnn1C1CCN(Cc2cc(Cl)ccc2O)CC1)C1CC1	4	10	-13	1	-5	.	.
CC(=O)C1(O)CCC2C3CC(C)C4=CC(=O)CCC4(C)C3CCC21C (stereo unspecified)	16	11	-1	48	0	.	.
O=C(Cc1ccc(F)cc1)Nc1c(C(=O)N2CCN(c3ncccn3)CC2)oc2ccccc12	19	-6	5	12	-14	.	.
CCN(CC)CC(O)Cn1c2ccccc2c2ccccc21 (stereo unspecified)	3	0	-23	6	20	.	.
CCn1c(SCC(=O)N2CCN(c3ccccc3)CC2)nc2c([nH]c3ccccc32)c1=O	-29	6	31	-1	10	.	.
Cc1ccc2occ(/C=N/NC(N)=S)c(=O)c2c1	13	-30	-52	-33	-21	.	.
Cn1nnnc1N=N/C(=N/Nc1ccccc1)c1ccccc1	-27	-74	52*	30	46	.	.	Mdm2-MdmX confirm=91*
O=c1c2sccc2nc(SCc2cc(=O)n3cc(Br)ccc3n2)n1Cc1ccccn1	-1	-136	-148	-4	-44	.	.
SMILES	KKLEB cytotox	HIF-2a block	Peg3 prom inh	CF NFkB inh	Shn3 3UTR inh	HIF-2a conf	HIF-1a cs	others
COCCCN=C1NN=C(c2cc(C)n(Cc3ccco3)c2C)CS1	-8	-68	-73	22	-13	.	.
O=C(Nc1ccc(N2CCOCC2)cc1)c1cc(-c2ccncc2)nc2ccccc12	-14	13	17	-8	15	.	.
O=C(Nc1ncnc2c1C(c1ccccc1)c1c(ccc3ccccc13)O2)c1ccccc1 (stereo unspecified)	-15	17	34	39	11	.	.
CC1CC2(C)Oc3ccccc3CC2C(C)C1CNCCCN(C)C (stereo unspecified)	-20	84*	107*	23	13	6	105*	Mdm2-MdmX confirm=101*
O=C(COC(=O)c1nc(Cl)c(Cl)c(Cl)c1Cl)NCc1ccccc1	3	70*	92*	31	0	18	-19
O=C(NCc1ccc(Cl)cc1)c1cccnc1	-8	13	-9	-6	-2	.	.
Cc1cccc2sc(NNC(=O)c3ccc(S(=O)(=O)N4CC(C)CC(C)C4)cc3)nc12 (stereo unspecified)	-16	48*	99*	34	?	-4	100*	Mdm2-MdmX confirm=90*
CCc1ccc(/C=C2/SC(=S)N(CCC(=O)NCCCN3CCOCC3)C2=O)cc1	0	-50	-103	-12	-21	.	.
COC(=O)[C@H](NC(=O)c1cc(-c2ccccc2)sc1N)C(C)C	.	-73	.	.	.	.	.
CCOC(=O)C(C)(C)N(Cc1cccc(C)c1)S(=O)(=O)c1ccc(Cl)c([N+](=O)[O-])c1	6	64*	88*	-7	11	27	100*
CNC[C@H](Cc1ccccc1)NC[C@@H](Cc1cccc2ccccc12)NCCc1ccc(C)cc1	-50*	22	97*	43	6	.	.	Mdm2-MdmX confirm=101*
COc1ccc(NC(=O)CN(C)C(=O)/C=C/c2cn(-c3ccccc3)nc2-c2cccs2)cc1	5	-19	8	-18	15	.	.
NC(=O)c1ccc(Cl)c2ccccc12	-8	58*	-17	14	-22	4	28
CC(=O)NNC(=O)CCn1c2c(c3ccccc31)CCCC2	-8	15	2	25	2	.	.
Cc1cccn2c(=O)c3cc(C(=O)NCCc4ccccc4)c(=N)n(Cc4ccco4)c3nc12	-8	93*	31	4	3	4	83*	Mdm2-MdmX confirm=29*
